A549 tox – Nrf2 qHTS screen for inhibitors: counterscreen for cytotoxicity | AID 504648, 2011 | Potency, µM (highest dose often 46 µM), hits mostly inhibitors | A549 ARE-Fluc cells, CellTiter-Fluor viability, 18-24 h | 0.16% of 390,000 active
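A549 ARE-Fluc cells in 5% FBS OPTI-MEM, 5000 cells/well, rested 2 h then exposed to compounds in concentration-response for 18-24 h at 37 °C. Viability by CellTiter-Fluor fluorescence (Ex 405/Em 525) after 30 min; luciferase luminescence (BugLite, 15 min, RT) read afterwards.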
PINK1 expr mod – A Quantitative High throughput Screen to Identify Chemical Modulators of PINK1 Expression; Potency, µM (doses to about 76.6 µM), actives largely listed as activators; 0.2% of 410,000 active; PINK1 immunofluorescence, high-content cytometry, 24 h; active = well fitted activation curve with a large enough effect; inconclusive = small, poorly fitted or top-dose-only effect; cell line not stated here; note: nearly all actives have a fitted effect of over 65% in size
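Stable cell line, 250 cells/well, 12 h attachment; compounds pinned at 5 concentrations, 24 h; CCCP control. Fixed with nuclear dye, primary antibodies 12 h at 10 degrees C, secondary plus cell stain; laser-scanning cytometer read.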
Nrf2 ARE act – qHTS of Nrf2 Activators. AREc32 ARE-luciferase reporter (MCF7-derived line), luminescence, 24 h. Potency, µM (doses to about 46.1 µM), usual class: activators. 0.31% of 410,000 active. AID 624171, 2012; note: nearly all actives have a fitted effect of over 65% in size
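ARE activation measured as luciferase luminescence (Steady-Glo, 30 min RT) in AREc32_Fluc cells after 24 hr compound exposure at 37 deg C, 5% CO2; cells seeded overnight at 1000/well in OPTI-MEM, 5% FBS.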
Epigenetic derep – Quantitative High-Throughput Screen for Regulators of Epigenetic Control. murine LDR cells, GFP reporter derepression, 30 h. Potency, µM (series often up to 53.9 µM), most hits filed as activators. 0.2% of 280,000 active. AID 1865, 2009; note: nearly all actives have a fitted effect of over 60% in size
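Readout is the number of GFP-expressing murine LDR cells, counted by cytometry following washing. Cells were treated with compound for 30 h at 37 C; the stably integrated CMV-GFP locus is normally silent.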
Nrf2 block – Nrf2 qHTS screen for inhibitors | Potency, µM (doses to about 46 µM), actives largely listed as inhibitors | A549 ARE-Fluc reporter, luciferase luminescence, 18-24 h | 2.1% of 360,000 active; note: nearly all actives have a fitted effect of over 60% in size
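Quantitative HTS in A549 cells stably bearing an antioxidant response element-firefly luciferase construct. Inhibition of Nrf2-driven transcription was scored by luminescence after 18-24 h of compound exposure at 37 °C.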
C127i cell count – Parental Cell Counter Screen Assay for Epigenetic Modulators: Hit Validation | shares compounds with Epigenetic derep | mouse c127i parental cells, fluorescent cell count, 30 h | Potency, µM, most hits filed as activators | 20% of 60 active | AID 493065, 2011
HCC4017 tox – HCC4017 Cell Viability Secondary Assay for qHTS Assay for Epigenetic Modulators | shares compounds with Epigenetic derep | HCC4017 NSCLC viability, CellTiter-Glo ATP luminescence, 72 h | Potency, µM (highest dose often 46.1 µM), hits mostly cytotoxic | 30% of 45 active | AID 493071, 2011
H358 viab – H358 Cell Viability Secondary Assay for qHTS Assay for Epigenetic Modulators: Round 2; shares compounds with Epigenetic derep; H358 NSCLC viability, ATP luminescence, 72 h; Potency, µM (titrated, usually from 46.1 µM), usual class: cytotoxic; 30% of 45 active
Large screens that a line does not name were inactive (follow-up assays come after a bar, where shown). The list is not random: actives were taken first. Their share in the collection is about 2.4%. Unless noted, calls come from the whole dose curve; as a rule, active = well fitted curve in the direction sought with a large enough effect; inconclusive = small, poorly fitted or top-dose-only effect, or another doubt; inactive = no such curve, though single readings can be large; an effect the other way counts as inactive or inconclusive.

COc1ccc2c(C)cc(SCC(=O)N(C)C3CCS(=O)(=O)C3)nc2c1 (configuration not stated)	Epigenetic derep 10µM | C127i cell count inconclusive | HCC4017 tox inactive | H358 viab inactive
COc1nc(Nc2nc3ccccc3c(=O)[nH]2)nc2ccc(C)cc12	A549 tox inconclusive, Epigenetic derep inconclusive, Nrf2 block inconclusive | C127i cell count inactive | HCC4017 tox 2.8µM | H358 viab 3.1µM
S=C(Nc1ccccc1)c1ccccn1	Epigenetic derep 5.6µM, Nrf2 block inconclusive | C127i cell count 22µM | HCC4017 tox inactive | H358 viab inactive
CN(C)c1ccc(-c2ccc(C3C4C=CCCC4(C)C(=O)N3Cc3ccccc3)c(F)c2)cc1 (configuration not stated)	Nrf2 block inconclusive (no result: PINK1 expr mod, Nrf2 ARE act, Epigenetic derep)
Oc1ccc(Br)cc1C=Nc1ccc2c3c(cccc13)CC2	Epigenetic derep 3.5µM | C127i cell count inactive | HCC4017 tox inactive | H358 viab inconclusive
COc1ccc2c(c1)O[C@@H](c1ccc3c(c1)OCO3)[C@H](OC(=O)NS(=O)(=O)c1ccc(C)cc1)C2=O	none (no result: A549 tox, PINK1 expr mod, Nrf2 ARE act, Nrf2 block)
CC(C)C(=O)N1CCN(c2ccc(NC(=O)c3ccc([N+](=O)[O-])o3)cc2Cl)CC1	A549 tox inconclusive, Nrf2 ARE act inconclusive, Epigenetic derep inconclusive | C127i cell count inconclusive
CCCOc1cc(N(CC)CC)ccc1/C=C(/C#N)c1nc2ccc(C)cc2[nH]1	A549 tox inconclusive | C127i cell count 2.5µM
COc1ccc(OC)c(Nc2nc3nonc3nc2N2CCCC(C)C2)c1 (configuration not stated)	PINK1 expr mod inconclusive, Epigenetic derep inconclusive | C127i cell count 14µM
O=C(CSc1cccc2cccnc12)N1CCCC1	A549 tox inconclusive, Nrf2 ARE act inconclusive | HCC4017 tox inconclusive | H358 viab inactive
Cc1cc(C)cc(Nc2nc3ccccc3c(=O)[nH]2)c1	Nrf2 block inconclusive
CN(C)S(=O)(=O)c1ccc2c(c1)/C(=C/c1cc3c([nH]1)CCCC3)C(=O)N2	PINK1 expr mod inconclusive, Epigenetic derep 7.9µM | C127i cell count 3.2µM
CCN(CC)CCCNC(=O)CSc1c2c(nc3cc(Cl)ccc13)CCCC2	A549 tox inconclusive, Epigenetic derep inconclusive | C127i cell count inactive | HCC4017 tox inconclusive | H358 viab 28µM
O=C1CN(c2nc(-c3ccccc3)c3cc(Cl)ccc3n2)c2ccccc2N1	PINK1 expr mod inconclusive, Epigenetic derep inconclusive | C127i cell count inactive | HCC4017 tox inactive | H358 viab inconclusive
COc1ccc(CCNc2nc3cc(OC)c(OC)cc3c3nc(-c4cccnc4)nn23)cc1OC	none
Fc1ccc(-c2csc3ncnc(N4CCN(Cc5ccccc5)CC4)c23)cc1	none (no result: Epigenetic derep)
Cc1ccc(CNCc2c(C(=O)O)n(Cc3ccc(C)cc3)c3cc(C)ccc23)cc1	A549 tox inconclusive, Nrf2 block inconclusive
COc1ccc2c(c1)OC(C)CN(CCNC(=O)C1CCOC1)C2 (configuration not stated)	none (no result: A549 tox, Nrf2 ARE act, Epigenetic derep, Nrf2 block)
CCOc1cc(/C=C2\CN(CC)C/C(=C\c3ccc(O)c(OCC)c3)C2=O)ccc1O	A549 tox inconclusive, Nrf2 ARE act inconclusive, Nrf2 block inconclusive (no result: Epigenetic derep)
O=C(c1ccc2c(c1)OCCO2)N1CCN(c2ncc(C(F)(F)F)cc2Cl)CC1	Nrf2 block inconclusive (no result: Epigenetic derep)
CCCC(=O)N1CCN(c2ccc(NC(=O)c3ccc([N+](=O)[O-])o3)cc2Cl)CC1	A549 tox inconclusive, Nrf2 ARE act inconclusive, Epigenetic derep inconclusive, Nrf2 block 16µM | C127i cell count inactive | HCC4017 tox 1.8µM | H358 viab 2.5µM
Cc1ccc(/C=C/C(=O)c2c(C)cc(C)[nH]c2=O)cc1	none (no result: Nrf2 block)
Cc1ccc(/C=[N+](\[O-])c2ccc(N(C)C)cc2)c2nsnc12	Epigenetic derep inconclusive, Nrf2 block inconclusive | C127i cell count inactive | HCC4017 tox 14µM | H358 viab 28µM
COCCn1c(CCC(=O)Nc2ccc(C)c(Cl)c2)nc2cccnc21	none
O=S(=O)(c1ccc(F)cc1)N1CCN(c2nc(-c3ccccc3)nc3ccccc23)CC1	none (no result: Nrf2 ARE act, Epigenetic derep)
N#Cc1sc2nc(-c3ccccc3)cc(C(F)(F)F)c2c1N	PINK1 expr mod 11µM, Nrf2 ARE act inconclusive, Epigenetic derep inconclusive | C127i cell count 16µM
O=C(O)CCCCCN1C(=O)/C(=C\c2ccc(-c3ccc(Cl)cc3)o2)SC1=S	Epigenetic derep 3.5µM | C127i cell count 7.9µM
CSc1nsc(/C=C/Nc2cccc(Cl)c2)c1C#N	Nrf2 ARE act inconclusive, Epigenetic derep 7.1µM | C127i cell count 10µM | HCC4017 tox inactive | H358 viab inactive
C(=N\Nc1nc(-c2ccccn2)nc2ccccc12)/c1ccccc1	A549 tox inconclusive, Epigenetic derep 10µM, Nrf2 block inconclusive (no result: Nrf2 ARE act) | C127i cell count inactive | HCC4017 tox 0.4µM | H358 viab inconclusive
CN(Cc1ccccc1)C(=O)c1ccc(NC(=O)Cc2ccc(NC(=O)C3CCCN(C(=O)C4CCC4)C3)cc2)cc1 (configuration not stated)	Nrf2 block inconclusive (no result: Epigenetic derep)
CS(=O)(=O)N(CC(=O)O)c1ccccc1	none (no result: A549 tox, PINK1 expr mod, Nrf2 ARE act, Nrf2 block)
CC(=O)N[C@@H](CSC(=O)[C@]1([C@@H](O)C(C)C)NC(=O)[C@H](C)[C@@H]1O)C(=O)O	Epigenetic derep inconclusive (no result: A549 tox, PINK1 expr mod, Nrf2 ARE act, Nrf2 block) | C127i cell count 25µM
O=C(OCCN1C(=O)c2cccc3c(N4CCOCC4)ccc(c23)C1=O)c1ccc(Cl)cc1	Epigenetic derep inconclusive
COc1ccc(Cl)c2sc(NC(=O)c3ccc(S(=O)(=O)N4CCOCC4)cc3)nc12	none (no result: Nrf2 block)
O=C1C=C(Nc2ccc(Cl)cc2)C(=O)N1c1ccc(Cl)cc1	PINK1 expr mod 35µM, Epigenetic derep 10µM | C127i cell count inconclusive | HCC4017 tox inactive | H358 viab inactive
CN(C)c1ccc(N=Nc2ccc(/C=C/c3ccnc4ccccc34)cc2)cc1	none (no result: A549 tox, Nrf2 ARE act, Epigenetic derep, Nrf2 block)
COc1ccc(CCn2c3c(c(=O)[nH]c2=S)CN(C)CN3)cc1OC	none (no result: Nrf2 ARE act, Epigenetic derep)
CCc1nnc(NC(=O)c2cccc(C(=O)Nc3nnc(CC)s3)n2)s1	A549 tox inconclusive, Epigenetic derep 2.5µM, Nrf2 block 0.26µM | C127i cell count inactive | HCC4017 tox 0.5µM | H358 viab 0.56µM
O=c1c2ccccc2nc(COc2ccccc2)n1/N=C/c1c[nH]c2ccccc12	PINK1 expr mod inconclusive, Epigenetic derep 10µM | C127i cell count inactive | HCC4017 tox inconclusive | H358 viab inactive
O=C(Nc1ccc(OC(F)F)cc1)c1nc(SCc2ccccc2F)ncc1Cl	none (no result: A549 tox, Nrf2 ARE act, Epigenetic derep, Nrf2 block)

Screens: PubChem, National Center for Advancing Translational Sciences (NCATS)
